# About 79,000 compounds went through this panel and 15% of them were active in at least one assay; those are over-represented in the sample as a whole. Unmarked numbers belong to inactive results. Calls of active or inactive are those of the source. Cut-off read from the data, not from the text of the source: active = growth inhibition above about 70%; inactive = the rest.
# How the values were obtained:
# [1] = NCI Yeast Anticancer Drug Screen. Data for the rad50 strain (AID 155);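 note: 0% = growth of vehicle-only cultures of the same strain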; details: S. cerevisiae rad50 strain growth inhibition, stronger effect = higher value
# Summary of the method: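 A DNA repair-deficient yeast mutant serves as the test organism; compound-induced growth inhibition is calculated against vehicle-treated cells.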
# [2] = NCI Yeast Anticancer Drug Screen. Data for the mec2-1 strain (AID 157); details: S. cerevisiae mec2-1 strain, stronger effect = higher value
# Summary of the method: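 Vehicle-treated cultures served as reference for growth inhibition of compound-exposed mec2-1 yeast.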
# [3] = NCI Yeast Anticancer Drug Screen. Data for the sgs1 mgt1 strain (AID 161);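 note: 0% = growth of cultures given vehicle only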; details: S. cerevisiae sgs1 mgt1 strain, stronger effect = higher value
# Summary of the method: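 Genetically altered yeast, compound exposure, growth inhibition relative to vehicle.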
# [4] = NCI Yeast Anticancer Drug Screen. Data for the cln2 rad14 strain (AID 165);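 note: 0% = growth equal to vehicle treated cultures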; details: S. cerevisiae cln2 rad14 strain, stronger effect = higher value
# Summary of the method: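 Each compound was tested on cln2 rad14 yeast. Inhibition of growth was calculated against vehicle-exposed controls.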
# [5] = NCI Yeast Anticancer Drug Screen. Data for the bub3 strain (AID 167); details: S. cerevisiae bub3 mutant strain, stronger effect = higher value
# Summary of the method: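 Inhibition values come from growth of compound-treated mutant yeast normalised to vehicle-treated controls.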
# [6] = NCI Yeast Anticancer Drug Screen. Data for the mlh1 rad18 strain (AID 175); details: S. cerevisiae mlh1 rad18 strain growth inhibition, stronger effect = higher value
# Summary of the method: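 Vehicle-treated cultures served as the reference for growth inhibition in a yeast strain carrying DNA damage repair alterations exposed to each compound.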
# [7] = at 5.0 µM (retest, dose inferred, filed as 0.5)
# [8] = at 50.0 µM (retest, dose inferred, filed as 5.0)
Structure (SMILES),"growth inhibition [1, 7]","growth inhibition [1, 8]",growth inhibition ([1]; at 50.0 µM),"growth inhibition [2, 7]","growth inhibition [2, 8]",growth inhibition ([2]; at 50.0 µM),"growth inhibition [3, 7]","growth inhibition [3, 8]",growth inhibition ([3]; at 50.0 µM),"growth inhibition [4, 7]","growth inhibition [4, 8]",growth inhibition ([4]; at 50.0 µM),"growth inhibition [5, 7]","growth inhibition [5, 8]",growth inhibition ([5]; at 50.0 µM),"growth inhibition [6, 7]","growth inhibition [6, 8]",growth inhibition ([6]; at 50.0 µM)
Nc1ccccc1O.O.O=C(O)C1[O][Sb][O]C1C(=O)O (stereo unspecified),19%,33%,55.5%,26%,23%,53.5%,12%,25%,27.2%,10%,20%,33.3%,37%,61%,82.4% (active),37%,55%,59.4%
S=c1sc(-c2ccccc2)c[se]1,-1%,42%,67%,2%,28%,21.6%,-2%,34%,46.4%,-1%,13%,88.5% (active),-1%,17%,35.1%,-5%,41%,32.9%
Cc1ccc(NCc2ccccc2)cc1[As](=O)(O)O,-1%,97% (active),47%,-2%,96% (active),12.9%,-4%,67%,8.3%,-5%,94% (active),-16.8%,-2%,99% (active),41.5%,-1%,99% (active),66.3%
C[CH2][Hg],98% (active),99% (active),99.1% (active),100% (active),99% (active),99.5% (active),99% (active),99% (active),57.1%,99% (active),100% (active),59.3%,99% (active),99% (active),99.2% (active),94% (active),99% (active),52.2%
CC1=CC(=C2C=CC(=[N+](C)C)C=C2)C=C(C)S1,21%,72% (active),55.6%,10%,91% (active),71.6% (active),9%,94% (active),87.3% (active),7%,82% (active),77.7% (active),-2%,96% (active),87.7% (active),11%,90% (active),87% (active)
Cc1cc(CCN)c(C)c2c1sc1ccccc12,21%,99% (active),99.7% (active),92% (active),100% (active),94.3% (active),89% (active),100% (active),99.7% (active),98% (active),99% (active),89% (active),97% (active),99% (active),95.1% (active),81% (active),100% (active),99.7% (active)
CC(Br)C(=O)C(CCN(C)C)(c1ccccc1)c1ccc(Br)s1 (stereo unspecified),-9%,13%,4%,-9%,-6%,0.55%,-25%,10%,0.8%,-12%,2%,80.6% (active),-11%,-5%,16.1%,-6%,14%,11.9%
CC(=O)O[C@H]1CC[C@@]2(C)C(=CC[C@@H]3[C@@H]2CC[C@]2(C)C(=O)[C@@H](CN4CC4)C[C@@H]32)C1,2%,97% (active),59.7%,7%,99% (active),54%,22%,99% (active),68.5%,5%,75% (active),62.6%,6%,97% (active),39%,4%,98% (active),62%
CC(=O)OC[C@]12C[C@H](OC(=O)CC(C)C)C(C)=C[C@H]1OC1[C@H](O)[C@@H](OC(C)=O)[C@@]2(C)[C@@]12CO2,97% (active),98% (active),92.8% (active),98% (active),99% (active),94.4% (active),99% (active),99% (active),93.8% (active),97% (active),98% (active),91.8% (active),98% (active),99% (active),92.2% (active),97% (active),98% (active),92.6% (active)
COc1ccc([As+](c2ccccc2)(c2ccccc2)c2ccccc2)cc1,82% (active),98% (active),99.1% (active),88% (active),99% (active),98.8% (active),93% (active),99% (active),98.7% (active),77% (active),98% (active),99% (active),95% (active),99% (active),99% (active),91% (active),98% (active),99% (active)
S=c1[nH]c2ccccc2s1.[Pb],-11%,16%,93.7% (active),-1%,6%,94.8% (active),0%,8%,95.5% (active),-10%,-11%,64.2%,-4%,-7%,94% (active),-5%,-8%,90.9% (active)
O=[As]c1ccccc1O (stereo unspecified),1%,96% (active),96.6% (active),0%,98% (active),98.1% (active),2%,98% (active),90.3% (active),-9%,98% (active),92.2% (active),-5%,97% (active),97.3% (active),-1%,98% (active),96.5% (active)

# From PubChem BioAssay (NCI)
